# In all, about 1,300 compounds went through this assay and about 420 (32%) were called active. Inconclusive results (about 32%) are left out. The list shows a part of the results. A number with no mark means an inactive call. Calls follow the shape of the dose curve; as a rule, active = well fitted inhibition curve with a large enough effect; inconclusive = small, poorly fitted or top-dose-only effect; inactive = no such curve, though single readings can be large or run the other way.
# Molecular target: C-terminal-binding protein 1 (Homo sapiens) (UniProt Q13363)
# Test: qHTS for Inhibitors of the Phosphatase Activity of Eya2: Carboxyl-terminal binding protein (CtBP) Counterscreen for Cherry-picked Compounds; also: nearly all actives have a fitted effect of over 65% in size
# Details: purified protein-protein binding, AlphaScreen, 3 h; series mostly up to 46.1 µM; activity change, negative = inhibition: at the top concentration
# Method in brief: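 AlphaScreen using 25 nM GST-E1A with 25 nM CtBP-6xHIS; compounds at 2.5 nM–46 uM final, 2 h at room temperature, then donor/acceptor beads (20 ug/mL) for 1 h in the dark. Signal normalized to E1A peptide inhibitor (maximum inhibition) and DMSO.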
# % is scaled to controls: 0 for no effect and ±100 for the full control effect; potency is read from the fitted curve at half-maximal effect.
Compound,Potency,"activity change, negative = inhibition [%]"
CN(C)c1ccc(/C=C2\C=Cc3ccccc32)cc1N,13.5 µM (active),
O=C(Nc1ccc(F)cc1)c1ccc2[nH]c(=O)c(=O)[nH]c2c1,1.9 µM (active),
CS(=O)(=O)c1ccc(C(=O)Nc2nc(-c3ccco3)c(-c3ccco3)s2)cc1,13.5 µM (active),
COc1ccc(N(CC(=O)N2CCCCC2)S(=O)(=O)c2c(C)nn(C)c2C)cc1,,7.56
O=C1N=c2ccccc2=C1c1sc(Nc2cccc(O)c2)nc1O,,-25.1
CCn1cc(C(=O)N[C@@H](C)C(=O)NCCCn2ccnc2)c(=O)c2cc3c(cc21)OCO3,,-1.17
CCCCC(Sc1ccc2nnc(-c3ccccn3)n2n1)C(=O)O (configuration not stated),13.5 µM (active),
CCCCn1nc(C(=O)Nc2ccc3c(c2)OCO3)c2ccccc2c1=O,15.1 µM (active),
COc1ccccc1N1CCN(C(=O)c2ccc(-c3nc4ccccc4s3)o2)CC1,,-28.7
COCCN(Cc1cc2cc3c(cc2nc1Cl)OCO3)C(=O)Nc1ccc(OC)cc1,,13.9
Cc1cc(NS(=O)(=O)c2ccc(NC(=O)c3cnc(Cl)c(Cl)c3)cc2)nc(C)n1,1.69 µM (active),
COc1ccc(S(=O)(=O)c2c(O)c3ccc(C(=O)Nc4ccccc4F)cc3[nH]c2=O)cc1,0.757 µM (active),
COc1ccc(-c2ccc(SCc3cccnc3)nn2)cc1OC,13.5 µM (active),
CC(=O)N1CCCc2cc(S(=O)(=O)N3CCCC(C(=O)N4CCN(c5cc(C)ccc5C)CC4)C3)ccc21 (configuration not stated),,-19.2
O=S(=O)(Nc1cccc(-c2cn3cccnc3n2)c1)c1ccc(F)cc1,15.1 µM (active),
COc1ccccc1OCC(=O)Nc1ccc(C(=O)Nc2ccccc2C(=O)O)cc1,16.9 µM (active),
Cc1ccc(NC(=O)/C=C/c2ccc3c(c2)OCO3)cc1S(=O)(=O)N1CCOCC1,6.75 µM (active),
COc1cccc2c1C(=O)/C(=C/c1ccc(N(C)C)cc1)C2,4.78 µM (active),
CCOC(=O)c1ccc(NC(=S)N2CCN(CCN=CC3=C(O)CC(c4ccccc4)CC3=O)CC2)cc1 (configuration not stated),,45.5
Brc1ccc(CSc2ccc3nnc(-c4ccccn4)n3n2)cc1,13.5 µM (active),
O=C(NC1CC1)c1ccc2nc(-c3ccco3)c(-c3ccco3)nc2c1,8.49 µM (active),
CN(C)c1ccc(NC(=O)CC(NCc2ccccn2)C(=O)O)cc1 (configuration not stated),1.07 µM (active),
COc1cc(NC(=O)CSc2ccc(-c3ccccn3)nn2)cc(OC)c1,1.9 µM (active),
CN(C)S(=O)(=O)n1cnc2ccccc21,,2.9

Compound,Potency,"activity change, negative = inhibition [%]"
CN(CC(=O)Nc1cccc(F)c1)C(=O)c1ccc(COc2ccccc2)cc1,,11.9
O=C(O)c1ccc(Nc2nc(-c3ccccc3)nc3ccccc23)cc1,9.53 µM (active),
Cn1c(N)c(C(=O)CSc2nnc(NC3CCCCC3)s2)c(=O)n(C)c1=O,,-26.8
CCC(C)c1ccc2oc(-c3ccc(NC(=O)c4ncn[nH]4)cc3)nc2c1 (configuration not stated),13.5 µM (active),
C[C@@H](NC(=O)c1nc[nH]c1C(=O)N[C@@H](Cc1ccccc1)C(=O)OC(C)(C)C)c1ccccc1,,-2.64
Nc1ccccc1C(=O)NNc1c2ccccc2nc2ccccc12,6.75 µM (active),
COc1ccc(CCNC(=O)C(=O)NCc2cccs2)cc1OC,,1.17
CCCCC(=O)NC(c1cccc([N+](=O)[O-])c1)c1ccc2cccnc2c1O (configuration not stated),,-69.6
Cc1cc(NC(=O)CS(=O)(=O)c2cn(Cc3cccc(Br)c3)c3ccccc23)no1,,-9.1
COCCNC(=O)CCC(=O)NNc1nc2ccccc2c2nc(-c3ccccc3)nn12,,-29.3
O=C(CSc1ncn[nH]1)N1N=C(c2ccc(Cl)cc2)CC1c1ccco1 (configuration not stated),,-15.7
CN(C)Cc1ccccc1Sc1cccc2ccccc12,,-22.5
COc1ccc(NC(=O)c2cc(-c3ccco3)nc3ccccc23)cn1,,-10.6
CC1CCCN(c2ccc3nc4ccccc4c(=O)n3n2)C1 (configuration not stated),7.57 µM (active),
CC12CC3(C)CC(C)(C1)CC(C(=O)NC(=S)N1CCOCC1)(C2)C3,,-7.12
N#CC1=C(N)n2c(s/c(=C\c3cccs3)c2=O)=C(C#N)C1c1cccs1 (configuration not stated),13.5 µM (active),
COc1cc(C2C(C#N)=C(N)Oc3n[nH]c(C)c32)ccc1OC(=O)c1ccccc1 (configuration not stated),8.49 µM (active),
CCN(CC)C(=O)CC(c1ccc(OC)cc1)c1c(OC)cc(OC)c2ccc(=O)oc12 (configuration not stated),,3.43
O=S(=O)(c1ccc(Cl)cc1)N1CCOCC1,,9.26
N#C/C(=C\c1ccc(OC(=O)c2ccccn2)cc1)C(N)=O,12 µM (active),
O=C(CNC(=O)c1[nH]cnc1C(=O)N[C@@H](Cc1ccccc1)C(=O)OCc1ccccc1)OCc1ccccc1,,-4.09
Nc1ccc(N2CCCCC2)c2nonc12,6.75 µM (active),
N#C/C(=C\c1ccc(OC(=O)c2ccc(Br)s2)cc1)c1nc2ccccc2[nH]1,,2.83
